Out of some 340,000 compounds screened, about 1,300 (0.38%) were called active. The full list was thinned out, with actives kept by preference. Values without a mark were called inactive.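 How the source made its calls: active means maximum activity change below -70%; inconclusive means maximum activity change between -70% and -50%; inactive means maximum activity change above -50%.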
On the % scale 0 is the no-effect control and ±100 the full control effect.

Chain of Voltage-gated inwardly rectifying potassium channel KCNH2 (Homo sapiens) (Q12809 whole entry, looked up): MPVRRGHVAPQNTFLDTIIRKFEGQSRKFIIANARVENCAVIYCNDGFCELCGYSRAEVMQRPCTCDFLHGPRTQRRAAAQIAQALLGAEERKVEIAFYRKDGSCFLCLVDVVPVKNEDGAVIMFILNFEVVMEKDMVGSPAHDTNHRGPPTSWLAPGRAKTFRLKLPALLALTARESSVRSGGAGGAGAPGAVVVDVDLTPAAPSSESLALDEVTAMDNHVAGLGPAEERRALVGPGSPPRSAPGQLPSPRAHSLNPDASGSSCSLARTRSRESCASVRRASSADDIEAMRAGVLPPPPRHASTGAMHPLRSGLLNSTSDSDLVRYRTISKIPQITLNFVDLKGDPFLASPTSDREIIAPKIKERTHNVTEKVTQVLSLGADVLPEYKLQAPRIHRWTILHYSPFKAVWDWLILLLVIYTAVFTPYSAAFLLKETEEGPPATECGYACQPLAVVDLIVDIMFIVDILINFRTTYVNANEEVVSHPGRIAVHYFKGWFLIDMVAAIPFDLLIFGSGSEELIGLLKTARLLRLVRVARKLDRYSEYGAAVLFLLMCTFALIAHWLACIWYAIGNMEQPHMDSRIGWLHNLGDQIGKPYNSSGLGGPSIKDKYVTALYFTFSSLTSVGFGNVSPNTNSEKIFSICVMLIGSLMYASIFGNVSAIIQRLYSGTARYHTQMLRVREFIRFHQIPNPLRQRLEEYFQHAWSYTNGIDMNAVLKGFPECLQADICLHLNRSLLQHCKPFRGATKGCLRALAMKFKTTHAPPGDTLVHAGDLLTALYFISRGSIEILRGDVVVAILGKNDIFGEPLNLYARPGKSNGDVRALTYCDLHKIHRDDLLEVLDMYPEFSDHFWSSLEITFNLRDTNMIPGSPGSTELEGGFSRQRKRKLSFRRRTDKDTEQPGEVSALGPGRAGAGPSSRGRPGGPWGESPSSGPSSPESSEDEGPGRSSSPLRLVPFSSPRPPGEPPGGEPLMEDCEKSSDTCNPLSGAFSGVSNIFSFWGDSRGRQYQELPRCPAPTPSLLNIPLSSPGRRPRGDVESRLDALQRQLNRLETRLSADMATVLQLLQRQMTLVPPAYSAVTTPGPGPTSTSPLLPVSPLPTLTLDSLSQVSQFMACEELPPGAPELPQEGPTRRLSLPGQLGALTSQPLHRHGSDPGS

The assay addresses Voltage-gated inwardly rectifying potassium channel KCNH2 (Homo sapiens) (UniProt Q12809). Put plainly: qHTS for Inhibitors of KCHN2 3.1: Wildtype qHTS. The settings on record: U2OS, BacMam KCNH2, thallium flux FluxOr; at 1.84 µM; stronger effect = lower value. The essentials: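 U2OS cells were transduced with wild-type KCNH2 virus (2.03 x 10^8 / mL) for 4 h at room temperature, then cultured overnight at 37 C. Thallium flux was read with FluxOr dye. Rate constants were normalized to DMSO controls.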
As for `C=CCNC(=S)N1CCc2[nH]c3ccccc3c2C1`, the activity change is 1.48%.

Take `C[C@H](CO)N1C[C@H](C)[C@@H](CN(C)C(=O)c2cnccn2)Oc2ncc(Br)cc2C1=O`: the activity change was -7.83%.

For `CCCOc1cccc(C(=O)Nc2nnn(CCC)n2)c1`, the activity change is -113% (active).

As to `Cc1nc2ccccc2n1CC(O)c1ccccc1` (stereo not given), the activity change is -1.47%.

`COc1ccc(-c2ccc3[nH]c4c(c3c2)CCN2C[C@H]3[C@H](C)ON(C)[C@H]3C[C@@H]42)cc1`: the activity change is -1.03%.

For the compound `O=C(CN1CCN(C(=O)c2cccc(F)c2)CC1)Nc1ccccc1F`, the activity change was 4.68%.

On to `CC(C)CC(=O)c1c[nH]c(C(=O)NCc2ccccc2)c1`, for which the activity change is 0.798%.

Regarding `CCCc1c(C)nc2scc(-c3ccc(Cl)cc3)n2c1=O`, the activity change was -21.6%.

For `COc1ccc(OC)c(C(=O)NC2CCCc3c2cnn3-c2cc(C)cc(C)c2)c1` (stereo not given), the activity change was -0.114%.

In the case of `O=C(Nc1cccn(Cc2c(Cl)cccc2Cl)c1=O)c1ccc(Cl)cc1`, the activity change was -350% (active).

Take `O=C(CCN1CCN(C/C=C/c2ccccc2)CC1)Nc1cccc(F)c1`: the activity change is -92.1% (active).

In the case of `Cc1ccc(Nc2nc(N)nc(CN3CCN(Cc4ccccc4)CC3)n2)cc1Cl`, the activity change is -75.8% (active).

On to `CCCNC(=O)c1ccc(N2CCC3(CC2)CC(c2ccc(Cl)cc2)=NO3)c([N+](=O)[O-])c1`, for which the activity change is -85.9% (active).

For `COc1cccc(OC)c1C(=O)Nc1c(C(=O)N2CCN(c3ccccn3)CC2)oc2ccccc12`, the activity change is 3.21%.

`Cc1ccc(NC(=O)COC(=O)CN2CCSC2=O)cc1F`: the activity change is -2.67%.

With `O=C1[C@H]2[C@@H](c3ccc(C(F)(F)F)cc3)N[C@]3(CCCN(Cc4ccc(Cl)cc4)C3=O)[C@H]2C(=O)N1Cc1ccccc1`, the activity change was -9.13%.

`Cc1nn(-c2ncccn2)c2c1C(=O)CC(C)(C)C2Br` (stereo not given): the activity change is -151% (active).

Turning to `O=C(c1ccc(Cl)cc1)c1ccc(OCC(O)CN2CCCCC2)cc1` (stereo not given), the activity change was 42.5%.

As for `N#CC1(Nc2ccc3c4c(cccc24)CC3)CCCCC1`, the activity change was -12.6%.

Take `CN(C(=O)c1cccc(NC(=O)Cc2cccc([N+](=O)[O-])c2)c1)C1CCCCC1`: the activity change is -17.3%.

Regarding `COC(=O)N(C)C[C@@H]1OCc2cnnn2CCCC(=O)N([C@@H](C)CO)C[C@@H]1C`, the activity change is 1.19%.

For the compound `Cc1ccc(C(=O)C(C)OC(=O)Cc2n[nH]c(=O)c3ccccc23)cc1C` (stereo not given), the activity change was 5.46%.

`C[C@@H]1CN([C@@H](C)CO)C(=O)CCCn2cc(nn2)CO[C@H]1CN(C)S(=O)(=O)c1ccc(-n2cccn2)cc1`: the activity change was -21.9%.

Take `COc1ccc(C=C2CCC3C(CCCC34OCCO4)C2=O)cc1` (stereo not given): the activity change was 7.34%.

Turning to `COc1cccc(CC2(CO)CCCN(Cc3ccc(OC(F)F)cc3)C2)c1` (stereo not given), the activity change is -73.9% (active).

As to `O=C1CC[C@H](O)CCN1[C@H](CSc1ccc(Br)cc1)Cc1ccccc1`, the activity change is 0.842%.

For the compound `CCN1CCCC1Cn1cnc2c([nH]c3cc(OC)ccc32)c1=O` (stereo not given), the activity change was 0.665%.

For `CN(C)/C=C(/C(=O)c1ccccc1Cl)S(C)(=O)=O`, the activity change is -134% (active).

Turning to `Cc1ccc(-c2ccc(CN3C(C(C)C)C(=O)N(Cc4cn(CCC5OCCO5)nn4)CCS3(=O)=O)cc2)cc1` (stereo not given), the activity change is -23.7%.

Turning to `CC(NC(=O)c1ccco1)C(=O)Nc1nc(-c2ccccn2)cs1` (stereo not given), the activity change is -212% (active).

For the compound `OC(COc1ccc(CN2CCSCC2)cc1)CN1CCCCC1` (stereo not given), the activity change is -2.59%.

With `CSc1ncnc2c1ncn2CCCNCc1cccs1`, the activity change was 6.63%.

`COc1cc2[nH]c(=O)n(Cc3ccc(C(=O)NC4CCN(Cc5ccccc5)CC4)cc3)c(=O)c2cc1OC`: the activity change was -9.69%.

Turning to `CCOC(=O)N1CCN(CCC(=O)Nc2ccccc2)CC1`, the activity change is 9.24%.

Consider `CC(C)CC1C(=O)N(Cc2cn(Cc3ccco3)nn2)CCS(=O)(=O)N1Cc1ccc(-c2ccc(Cl)c(Cl)c2)cc1` (stereo not given), for which the activity change was -32.9%.

Turning to `O=C(Nc1cccn(Cc2ccccc2Cl)c1=O)NC1CCCCC1`, the activity change is -11.4%.

For `O=C(c1ccc(Cl)c([N+](=O)[O-])c1)N1CCN(c2ccccc2)CC1`, the activity change is 9.59%.

Take `N#Cc1ccc(CN2CCN(CC(=O)Nc3ccccc3C(=O)NC3CC3)CC2)cc1`: the activity change is -89.2% (active).

On to `CCOC(=O)C1CCN(C(=O)c2ccc3c(=O)n4nc(Nc5ccccc5CC)sc4nc3c2)CC1`, for which the activity change was -22.8%.

Turning to `O=C(NCC(c1cccs1)N1CCOCC1)c1cc(-c2ccccn2)nc2ccccc12` (stereo not given), the activity change is 0.99%.

As for `Cc1cn([C@H]2C[C@H](O)[C@@H](CNC(=O)[C@H](N)Cc3cccnc3)O2)c(=O)[nH]c1=O`, the activity change was -1.56%.

Consider `O=C(NCc1ccccc1)C1CNCC(C(=O)NCc2ccccc2)C1` (stereo not given), for which the activity change was -19%.

As to `O=C(O)c1c(NC(=O)N2CCCC2)sc2c1CCCC2`, the activity change is 0.0561%.

Consider `CNC(=O)NC(=O)C(C)N1CCN(C/C=C/c2ccccc2)CC1` (stereo not given), for which the activity change is 16.2%.

`COc1cc(OC)cc(C(=O)NCC(=O)N2CCCCCCC2)c1`: the activity change is 8.95%.

For the compound `COc1ccc(-n2c(-c3ccc(Cl)cc3)n[nH]c2=S)c(OC)c1`, the activity change is -22.5%.

Regarding `CCOC(=O)c1ccccc1CN1C(=O)c2ccccc2S1(=O)=O`, the activity change is -3.26%.

`CC1(C)NC(=O)N(CC(=O)Nc2ccc(-c3ccccc3)cc2)C1=O`: the activity change is -12.6%.

Turning to `COC(=O)c1ccc(OC(=O)c2cnccn2)cc1`, the activity change is -0.0992%.

In the case of `C=CCn1nc(C(=O)OCC)cc1-c1sc(NC(=O)c2ccccc2)nc1C`, the activity change was 41.9%.

Consider `Cc1ccc(OCCC(=O)Nc2ccc(S(=O)(=O)Nc3nccs3)cc2)cc1`, for which the activity change was 4.09%.

As to `Clc1ccc(COn2c(-c3ccc(Cl)cc3Cl)nc3ncccc32)cc1`, the activity change is 1.98%.

As for `C[C@H]1CN([C@@H](C)CO)S(=O)(=O)c2ccc(Br)cc2O[C@H]1CN(C)C(=O)c1cnccn1`, the activity change was 2.27%.

Regarding `Cc1nn(-c2ccccc2)c2c1C(=O)NC(=O)C(C)(C)C2`, the activity change is -0.0713%.

On to `COc1ccc(CC(=O)Nc2c(C(N)=O)oc3ccccc23)cc1`, for which the activity change is 26.6%.

The values above are taken from PubChem BioAssay AID720551 (National Center for Advancing Translational Sciences (NCATS), 2013).
